# Test results published in PubChem BioAssay (Tox21).
# Values joined by “and” are separate entries in the source; they are usually repeats but may differ in a detail not shown here. Equal entries are not always repeated. Unmarked numbers belong to inactive results. Records with an inconclusive call do not appear. Where a call stands in place of a potency, no number is given. Active and inactive are the calls of the source. Unless noted, calls follow the shape of the dose curve; as a rule, active = well fitted curve in the direction sought with a large enough effect in the repeat runs; inconclusive = weak or mixed curves; inactive = no such curve, though single readings can be large; an effect the other way counts as inactive or inconclusive.
# What was measured:
# [1] = qHTS assay to identify small molecule antagonists of the glucocorticoid receptor (GR) signaling pathway - cell viability counter screen (AID 720693); also: nearly all actives have a fitted effect of over 55% in size; also: potency is read from the fitted curve at half-maximal effect
# [2] = qHTS assay for identifying genotoxic compounds that show differential cytotoxicity against isogenic chicken DT40 cell lines with known DNA damage response pathways - wild type cell line (AID 743012); also: nearly all actives have a fitted effect of over 60% in size; also: potency is read from the fitted curve at half-maximal effect
# How it was run: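 Viability by ATP luminescence (CellTiter-Glo, 30 min RT) after 40 h compound treatment at 37 C/5% CO2, using 300 parental DNA repair-proficient DT40 cells per well.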
# [3] = qHTS assay for identifying genotoxic compounds that show differential cytotoxicity against isogenic chicken DT40 cell lines with known DNA damage response pathways - Rev3 mutant cell line (AID 743014); also: nearly all actives have a fitted effect of over 55% in size; also: potency is read from the fitted curve at half-maximal effect
# [4] = qHTS assay for identifying genotoxic compounds that show differential cytotoxicity against isogenic chicken DT40 cell lines with known DNA damage response pathways - Rad54/Ku70 mutant cell line (AID 743015); also: nearly all actives have a fitted effect of over 60% in size; also: potency is read from the fitted curve at half-maximal effect
# [5] = qHTS assay to identify small molecule antagonists of the androgen receptor (AR) signaling pathway - cell viability counter screen (AID 743033; also: nearly all actives have a fitted effect of over 45% in size)
# [6] = qHTS assay to identify small molecule antagonists of the thyroid receptor (TR) signaling pathway - cell viability counter screen (AID 743064); also: nearly all actives have a fitted effect of over 50% in size; also: potency is read from the fitted curve at half-maximal effect
# How it was run: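 Counter screen for cytotoxicity: compound plus T3 (1 nM final) on GH3.TRE-Luc cells, 23.5 h at 37 °C, then fluorescence viability readout with CellTiter-Fluor.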
# [7] = system: thyroid hormone receptor (rat, GH3 cells); assay: qHTS assay to identify small molecule agonists of the thyroid receptor (TR) signaling pathway (AID 743066; calls by dose curve)
# [8] = qHTS assay to identify small molecule antagonists of the estrogen receptor alpha (ER-alpha) signaling pathway - cell viability counter screen (AID 743074; calls by dose curve; also: nearly all actives have a fitted effect of over 45% in size)
# [9] = qHTS assay to identify small molecule antagonists of the estrogen receptor alpha (ER-alpha) signaling pathway using the BG1 cell line - cell viability counter screen (AID 743081);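 also: compound given together with 17beta-estradiol as the ER stimulus; series mostly up to about 70 µM; nearly all actives have a fitted effect of over 45% in size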
# Aromatase (Homo sapiens) = Aromatase (Homo sapiens) (UniProt P11511); assay: qHTS assay to identify aromatase inhibitors (AID 743083); also: nearly all actives have a fitted effect of over 55% in size; also: potency is read from the fitted curve at half-maximal effect; as to activity, negative = inhibition: series mostly up to about 70 µM
# [10] = qHTS assay to identify small molecule antagonists of the androgen receptor (AR) signaling pathway using the MDA cell line - cell viability counter screen (AID 743041; also: nearly all actives have a fitted effect of over 45% in size)
# How it was run: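 Using the breast carcinoma line MDA-kb2 AR-luc, test chemicals were co-incubated with R1881 for 16 h; CellTiter-Fluor reagent, added at 15.5 h, provided a fluorescence measure of live cells.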
# [11] = target: Estrogen receptor (Homo sapiens) (UniProt P03372); assay: qHTS assay to identify small molecule antagonists of the estrogen receptor alpha (ER-alpha) signaling pathway (AID 743069; active = well fitted curve in the direction sought with a large enough effect in the signal ratio in the repeat runs, not every such curve was filed as active; the % refers to the signal ratio)
# How it was run: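 Fluorescence intensity from a beta-lactamase FRET substrate served as the read-out. Cells: HEK293 with stably integrated ER-alpha-UAS-bla reporter. Agonist 17beta-estradiol was co-added with compounds; incubation 18 hr at 37C, substrate 2 hr at room temperature.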
# [12] = target: Estrogen receptor (Homo sapiens) (UniProt P03372); assay: qHTS assay to identify small molecule agonists of the estrogen receptor alpha (ER-alpha) signaling pathway (AID 743075; calls by dose curve)
# [13] = target: Estrogen receptor (Homo sapiens) (UniProt P03372); assay: qHTS assay to identify small molecule agonists of the estrogen receptor alpha (ER-alpha) signaling pathway using the BG1 cell line (AID 743079); also: nearly all actives have a fitted effect of over 20% in size; also: potency is read from the fitted curve at half-maximal effect
# [14] = qHTS assay to identify small molecule antagonists of the estrogen receptor alpha (ER-alpha) signaling pathway using the BG1 cell line (AID 743080; calls by dose curve;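 also: BG1 cells stimulated with 17beta-estradiol alongside compound; nearly all actives have a fitted effect of over 25% in size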; also: potency is read from the fitted curve at half-maximal effect; as to activity change, negative = inhibition: series mostly up to about 70 µM)
# How it was run: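 Luciferase inhibition measured with ONE-Glo after 30 min at RT in BG1Luc4E2 cells given test compounds and 17beta-estradiol for 21.5 h at 37 C; CellTiter-Fluor viability read in the same wells beforehand.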
# [15] = target: Androgen receptor (Homo sapiens) (UniProt P10275); assay: qHTS assay to identify small molecule antagonists of the androgen receptor (AR) signaling pathway (AID 743035; active = well fitted inhibition curve with a large enough effect in the signal ratio in the repeat runs, not every such curve was filed as active; the % refers to the signal ratio)
# How it was run: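 Antagonist mode: AR-bla HEK293 cells co-treated with test compounds and agonist R1881 for 16 h at 37C, 5% CO2. Beta-lactamase activity read as FRET fluorescence after 2 h room-temperature substrate loading.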
# [16] = target: Androgen receptor (Homo sapiens) (UniProt P10275); assay: qHTS assay to identify small molecule agonists of the androgen receptor (AR) signaling pathway using the MDA cell line (AID 743040; also: nearly all actives have a fitted effect of over 20% in size)
# How it was run: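 Stable MMTV-luciferase reporter in MDA-kb2 cells; note the promoter carries GR as well as AR response elements. 16 h compound treatment, 37C, 0% CO2; ONE-Glo luminescence endpoint.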
# [17] = target: Androgen receptor (Homo sapiens) (UniProt P10275); assay: qHTS assay to identify small molecule antagonists of the androgen receptor (AR) signaling pathway using the MDA cell line (AID 743042; also: nearly all actives have a fitted effect of over 55% in size)
# How it was run: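 Antagonist mode: compounds plus R1881 agonist added to MDA-kb2 AR-luc cells, incubated 16 h at 37C. Luciferase reporter luminescence quantified, with multiplexed CellTiter-Fluor readout for cell viability.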
# [18] = qHTS assay to identify small molecule antagonists of the thyroid receptor (TR) signaling pathway (AID 743065); also: nearly all actives have a fitted effect of over 55% in size; also: potency is read from the fitted curve at half-maximal effect; as to activity, negative = inhibition: series mostly up to about 70 µM
# How it was run: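 Antagonism measured as loss of luciferase signal in GH3 cells stably carrying a TRE-luciferase reporter, co-treated with compound and T3 (1 nM final) for 23.5 h at 37 C. Viability was read in the same well by CellTiter-Fluor.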
# [19] = target: Androgen receptor (Homo sapiens) (UniProt P10275); assay: qHTS assay to identify small molecule agonists of the androgen receptor (AR) signaling pathway (AID 743036; active = well fitted activation curve with a large enough effect in the signal ratio in the repeat runs, with a control signal flat, not every such curve was filed as active; the % refers to the signal ratio)
# How it was run: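 In this Tox21 qHTS, 2,000 HEK293 AR-bla cells per well were incubated with compounds for 16 h at 37C and 5% CO2. Fluorescence intensity was recorded 2 h after adding LiveBLAzer B/G FRET substrate at room temperature.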
# Chain of Estrogen receptor (Homo sapiens) (P03372 whole entry, looked up): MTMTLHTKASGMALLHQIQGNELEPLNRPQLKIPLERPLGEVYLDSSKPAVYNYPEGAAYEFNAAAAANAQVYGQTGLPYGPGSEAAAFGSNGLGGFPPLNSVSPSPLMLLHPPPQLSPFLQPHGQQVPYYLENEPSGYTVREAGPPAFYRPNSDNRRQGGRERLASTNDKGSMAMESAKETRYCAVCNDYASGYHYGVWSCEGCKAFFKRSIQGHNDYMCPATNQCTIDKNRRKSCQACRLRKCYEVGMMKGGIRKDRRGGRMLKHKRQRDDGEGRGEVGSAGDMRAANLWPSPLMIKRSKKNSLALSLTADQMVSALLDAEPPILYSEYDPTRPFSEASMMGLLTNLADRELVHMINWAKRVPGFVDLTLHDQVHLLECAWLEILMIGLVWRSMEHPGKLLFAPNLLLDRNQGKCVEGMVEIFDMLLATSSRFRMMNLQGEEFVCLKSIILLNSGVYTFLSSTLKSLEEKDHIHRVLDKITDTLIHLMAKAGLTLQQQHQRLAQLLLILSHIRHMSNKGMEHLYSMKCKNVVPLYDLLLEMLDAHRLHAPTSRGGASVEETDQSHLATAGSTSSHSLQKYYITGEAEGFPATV
# Chain of Aromatase (Homo sapiens) (P11511 whole entry, looked up): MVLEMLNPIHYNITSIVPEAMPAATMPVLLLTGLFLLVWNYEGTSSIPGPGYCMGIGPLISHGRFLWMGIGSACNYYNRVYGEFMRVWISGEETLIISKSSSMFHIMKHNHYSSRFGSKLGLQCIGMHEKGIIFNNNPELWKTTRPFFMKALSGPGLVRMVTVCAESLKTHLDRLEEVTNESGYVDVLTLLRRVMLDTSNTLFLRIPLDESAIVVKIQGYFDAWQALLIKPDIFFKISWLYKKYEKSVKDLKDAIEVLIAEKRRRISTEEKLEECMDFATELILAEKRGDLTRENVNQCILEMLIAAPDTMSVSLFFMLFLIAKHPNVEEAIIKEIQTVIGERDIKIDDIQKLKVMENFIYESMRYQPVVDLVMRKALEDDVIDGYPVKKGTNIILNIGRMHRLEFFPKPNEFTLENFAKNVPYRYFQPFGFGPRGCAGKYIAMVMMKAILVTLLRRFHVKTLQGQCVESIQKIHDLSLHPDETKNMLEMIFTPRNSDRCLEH
# Chain of Androgen receptor (Homo sapiens) (P10275 whole entry, looked up): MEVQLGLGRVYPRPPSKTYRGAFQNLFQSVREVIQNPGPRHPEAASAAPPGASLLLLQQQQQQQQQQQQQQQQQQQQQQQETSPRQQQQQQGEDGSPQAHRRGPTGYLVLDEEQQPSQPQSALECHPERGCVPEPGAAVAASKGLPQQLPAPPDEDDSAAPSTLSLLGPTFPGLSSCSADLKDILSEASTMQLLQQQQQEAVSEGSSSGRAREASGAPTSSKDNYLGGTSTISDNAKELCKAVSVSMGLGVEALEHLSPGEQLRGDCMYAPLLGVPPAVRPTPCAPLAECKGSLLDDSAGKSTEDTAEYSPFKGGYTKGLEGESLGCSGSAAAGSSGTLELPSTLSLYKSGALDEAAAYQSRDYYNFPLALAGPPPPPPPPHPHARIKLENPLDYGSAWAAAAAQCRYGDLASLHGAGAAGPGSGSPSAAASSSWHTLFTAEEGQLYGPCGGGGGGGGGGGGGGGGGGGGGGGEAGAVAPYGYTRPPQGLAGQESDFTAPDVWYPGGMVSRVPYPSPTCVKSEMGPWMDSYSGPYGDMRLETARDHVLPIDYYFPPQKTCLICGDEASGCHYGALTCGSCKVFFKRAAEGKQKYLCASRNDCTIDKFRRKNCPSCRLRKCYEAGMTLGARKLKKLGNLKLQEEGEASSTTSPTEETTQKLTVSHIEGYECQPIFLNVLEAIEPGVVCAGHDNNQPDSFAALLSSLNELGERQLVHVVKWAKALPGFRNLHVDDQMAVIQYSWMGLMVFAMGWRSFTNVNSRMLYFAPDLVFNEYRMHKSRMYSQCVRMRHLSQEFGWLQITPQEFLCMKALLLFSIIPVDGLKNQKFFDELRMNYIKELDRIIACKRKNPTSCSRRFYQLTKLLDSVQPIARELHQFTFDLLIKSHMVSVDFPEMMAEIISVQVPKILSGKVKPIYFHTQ
smiles,measurement,setting,value
CCc1ccc(C(=O)C(C)CN2CCCCC2)cc1 (configuration not stated),Potency,[1],inactive
same,Potency,[2],11.9 µM (active)
same,Potency,[3],11.9 µM (active)
same,Potency,[4],16.8 µM (active)
same,Potency,[5],inactive
same,Potency,[6],inactive
same,outcome,[7],inactive
same,outcome,[8],inactive
same,Potency,[9],inactive
same,Potency,Aromatase (Homo sapiens),inactive
NC(=O)c1cc[n+](CC2=C(C(=O)[O-])N3C(=O)[C@@H](NC(=O)Cc4cccs4)[C@H]3SC2)cc1,Potency,[1],inactive
same,Potency,[2],inactive
same,Potency,[3],inactive
same,Potency,[4],inactive
same,Potency,[10],inactive
same,Potency,[11],inactive
same,outcome,[8],inactive
same,Potency,[12],inactive
same,Potency,[13],inactive
same,Potency,[14],inactive
same,Potency,[9],inactive
same,Potency,Aromatase (Homo sapiens),inactive
CCCc1ccc(OC)cc1,Potency,[1],inactive
same,Potency,[2],inactive
same,Potency,[4],inactive
same,Potency,[5],inactive
same,Potency,[15],inactive
same,outcome,[16],inactive
same,Potency,[17],inactive
same,Potency,[11],inactive
same,outcome,[8],inactive
same,Potency,[12],inactive
same,Potency,[14],inactive
same,Potency,[9],inactive
same,Potency,Aromatase (Homo sapiens),inactive
CCCCOC(=O)CC#N,Potency,[1],inactive
same,Potency,[2],inactive
same,Potency,[4],inactive
same,Potency,[5],inactive
same,Potency,[10],inactive
same,Potency,[6],inactive
same,Potency,[18],inactive
same,outcome,[7],inactive
same,Potency,[11],inactive
same,outcome,[8],inactive
same,Potency,[12],inactive
same,Potency,[13],inactive
same,Potency,[14],inactive
same,Potency,[9],inactive
same,Potency,Aromatase (Homo sapiens),inactive
COc1ccc(C(=O)c2ccc(C)cc2)c(O)c1,Potency,[1],inactive
same,Potency,[2],inactive
same,Potency,[3],inactive
same,Potency,[5],inactive
same,Potency,[10],inactive
same,Potency,[6],inactive
same,Potency,[18],inactive
same,outcome,[7],inactive
same,Potency,[11],inactive
same,outcome,[8],inactive
same,Potency,[12],inactive
same,Potency,[13],13.3 µM (active) and 12.3 µM (active)
same,Potency,[9],inactive
same,Potency,Aromatase (Homo sapiens),inactive
Cc1ccc(S(=O)(=O)NC(=O)NC2CCCC2)cc1,Potency,[1],inactive
same,Potency,[2],inactive
same,Potency,[3],inactive
same,Potency,[4],inactive
same,Potency,[10],inactive
same,Potency,[6],inactive
same,Potency,[18],inactive
same,outcome,[7],inactive
same,outcome,[8],inactive
same,Potency,[9],inactive
same,Potency,Aromatase (Homo sapiens),inactive
Clc1nc2ccccc2nc1Cl,Potency,[1],inactive
same,Potency,[2],inactive
same,Potency,[3],inactive
same,Potency,[4],inactive
same,Potency,[5],inactive
same,Potency,[18],inactive
same,outcome,[7],inactive
same,outcome,[8],inactive
same,Potency,[12],inactive
same,Potency,[13],inactive
same,Potency,[9],inactive
same,Potency,Aromatase (Homo sapiens),inactive
CC(C)(Cc1c[nH]c2ccccc12)NCC(O)COc1ccccc1C#N (configuration not stated),Potency,[1],inactive
same,Potency,[2],9.44 µM (active)
same,Potency,[3],13.3 µM (active)
same,Potency,[4],16.8 µM (active)
same,Potency,[5],inactive
same,Potency,[6],21.1 µM (active)
same,Potency,[18],23.7 µM (active)
same,outcome,[8],inactive
same,Potency,[9],inactive
same,Potency,Aromatase (Homo sapiens),inactive
CC1(C)CC(O)CC(C)(C)N1[O],Potency,[1],inactive
same,Potency,[2],inactive
same,Potency,[3],inactive
same,Potency,[4],inactive
same,Potency,[6],inactive
same,Potency,[18],inactive
same,outcome,[7],inactive
same,outcome,[8],inactive
same,Potency,[12],inactive
same,Potency,[13],inactive
same,Potency,[14],inactive
same,Potency,[9],inactive
same,Potency,Aromatase (Homo sapiens),inactive
Cc1nc2sccn2c(=O)c1CCN1CCC(=C(c2ccc(F)cc2)c2ccc(F)cc2)CC1,Potency,[1],inactive
same,Potency,[2],7.5 µM (active)
same,Potency,[3],13.3 µM (active)
same,Potency,[4],13.3 µM (active)
same,Potency,[5],inactive
same,Potency,[6],29.8 µM (active)
same,Potency,[18],26.6 µM (active)
same,Potency,[11],inactive
same,outcome,[8],inactive
same,Potency,[12],inactive
same,Potency,[14],29.8 µM (active)
same,Potency,[9],inactive
same,Potency,Aromatase (Homo sapiens),inactive
CC1(COc2ccc(CC3SC(=O)NC3=O)cc2)CCCCC1 (configuration not stated),Potency,[1],23.9 µM (active)
same,Potency,[2],10.6 µM (active)
same,Potency,[3],23.7 µM (active)
same,Potency,[4],11.9 µM (active)
same,Potency,[5],inactive
same,Potency,[6],23.7 µM (active)
same,Potency,[18],11.9 µM (active)
same,Potency,[12],inactive
same,Potency,[14],inactive
same,Potency,[9],inactive
Cc1cc(N)n(-c2ccccc2)n1,Potency,[1],inactive
same,Potency,[2],inactive
same,Potency,[4],inactive
same,Potency,[5],inactive
same,Potency,[10],inactive
same,Potency,[6],inactive
same,Potency,[18],inactive
same,outcome,[7],inactive
same,Potency,[11],inactive
same,outcome,[8],inactive
same,Potency,[12],inactive
same,Potency,[9],inactive
same,Potency,Aromatase (Homo sapiens),inactive
CCOc1cc(OCC)c(C(C)=O)cc1OCC,Potency,[1],inactive
same,Potency,[3],60 µM (active)
same,Potency,[5],inactive
same,Potency,[15],inactive
same,outcome,[19],inactive
same,outcome,[16],inactive
same,Potency,[10],inactive
same,Potency,[17],inactive
same,Potency,[6],19 µM (active)
same,Potency,[18],inactive
same,outcome,[7],inactive
same,outcome,[8],inactive
same,Potency,[12],inactive
same,Potency,[14],inactive
same,Potency,Aromatase (Homo sapiens),26.8 µM (active)
O=P(c1ccccc1)(c1ccccc1)c1ccccc1,Potency,[1],inactive
same,Potency,[3],61.1 µM (active)
same,Potency,[4],61.1 µM (active)
same,Potency,[5],inactive
same,Potency,[10],inactive
same,Potency,[6],inactive
same,outcome,[7],inactive
same,Potency,[11],inactive
same,outcome,[8],inactive
same,Potency,[12],inactive
same,Potency,[13],inactive
same,Potency,[14],inactive
same,Potency,[9],inactive
same,Potency,Aromatase (Homo sapiens),inactive
O=C(Cl)c1ccc(F)c(Cl)c1,Potency,[1],inactive
same,Potency,[3],inactive
same,Potency,[4],inactive
same,Potency,[5],inactive
same,Potency,[10],inactive
same,Potency,[6],inactive
same,Potency,[18],inactive
same,outcome,[7],inactive
same,outcome,[8],inactive
same,Potency,[12],inactive
same,Potency,[14],inactive
same,Potency,[9],inactive
same,Potency,Aromatase (Homo sapiens),inactive
O=c1c2ccccc2oc2ccccc12,Potency,[1],inactive
same,Potency,[3],61.1 µM (active)
same,Potency,[4],inactive
same,Potency,[5],inactive
same,Potency,[10],inactive
same,Potency,[18],inactive
same,outcome,[7],inactive
same,Potency,[12],inactive
same,Potency,[13],48.6 µM (active)
same,Potency,[9],inactive
same,Potency,Aromatase (Homo sapiens),inactive
CCCCCCCCCCCCCCCCCCCl,"viability change, negative = cytotoxic",[1],-4.59% [at 7.04 µM]
same,"activity change, negative = cytotoxicity",[2],14.5% [at 8.52 µM]
same,"activity change, negative = cytotoxicity",[5],-8.37% [at 7.04 µM]
same,"viability change, negative = cytotoxic",[10],-1.19% [at 8.47 µM]
same,"activity, negative = inhibition",[18],15% [at 8.44 µM]
same,activation,[7],7.57% [at 8.08 µM]
same,"activity, negative = inhibition",[11],-5.29% [at 6.71 µM]
same,"activity, negative = cytotoxicity",[8],-22.2% [at 6.72 µM]
same,activation,[12],-1.63% [at 6.71 µM]
same,activation,[13],-11% [at 8.47 µM]
same,"activity change, negative = inhibition",[14],0.197% [at 8.47 µM]
same,"activity change, negative = cytotoxicity",[9],-0.138% [at 8.47 µM]
same,"activity, negative = inhibition",Aromatase (Homo sapiens),13.8% [at 8.47 µM]
